Results filed as inconclusive are left out. Active and inactive are the calls of the source. Calls follow the shape of the dose curve; as a rule, active = well fitted curve in the direction sought with a large enough effect; inconclusive = small, poorly fitted or top-dose-only effect, or another doubt; inactive = no such curve, though single readings can be large or run the other way.
assay: qHTS Assay for Inhibitors of Histone Lysine Methyltransferase G9a: Hit Confirmation in b-rIgG Counterscreen; settings: AlphaScreen b-rIgG bead counterscreen, signal interference; series mostly up to 55.7 µM; activity change, negative = inhibition: at the top concentration
Source text: Methylated lysines, on the N-terminal tails of histone proteins serve as epigenetic markers to recruit factors that can then modify local chromatin structure to lead to functional consequences. G9a and other members of the SUV39 family of the SET domain-containing superfamily of histone lysine methyltransferases (HMT) have been identified to specifically methylate Lys9 of histone H3 (H3K9). G9a catalyzes the mono- and di-methylation of H3K9 in mammalian euchromatic regions, where the resulting H3K9me2 is indicative of transcriptional repression. […] The inhibition of G9a will result in transcriptional activation and work synergistically with DNA methyltransferase and histone deacetylase inhibitors, to kill cancer cells. This qHTS assay for identification of G9a inhibitors is a chemiluminescence based AlphaScreen (PerkinElmer). Methylation of biotinylated-histone peptide is measured through specific antibody-based detection, in conjunction with streptavidin-coated donor and anti-IgG antibody-coated acceptor beads. The method is particularly well suited for detection of inhibitors acting by the desired histone peptide competitive mechanism and is applicable to testing other HMTs. Although AlphaScreen has significant advantages with its utility in a variety of epigenetic target assays, the primary screening data provided in this deposition should be used with caution due to the prevalence of screening artifacts. Because an AlphaScreen counterscreen is highly recommended to be run against any putative actives to eliminate non specific artifacts, this assay was used as a counterscreen. Quinn et al. A chemiluminescence-based method for identification of histone lysine methyltransferase inhibitors. Mol Biosyst 6(5): 782-8. 2010. PMID: 20567762 [2] Baell,Holloway. New substructure filters for removal of pan assay interference compounds (PAINS) from screening libraries and for their exclusion in bioassays. J Med Chem. 53(7):2719-40. 2010. PMID: 20131845 NIH Chemical Genomics Center [NCGC] NIH Molecular Libraries Probe Production Network [MLPCN] MLPCN Grant: MH084681-02 Assay Submitter (PI): Structural Genomic Consortium - Toronto, Peter Brown
Biotinylated rabbit-IgG (b-rIgG) (Santa Cruz Biotechnology, Inc., Santa Cruz, CA) was added to 1,536-well plates in a 3 uL dispense. Compounds were added in a 23 nL pin-transfer step, and plates were incubated at room temperature for 15 min. Streptavidin-coated donor and anti-rIgG acceptor AlphaScreen beads were added (1 uL) for final concentrations of 20 ug/mL each bead and 1 nM b-rIgG, and plates read on the Envision after a 15 min incubation at room temperature in the dark.

SMILES	activity change, negative = inhibition	Potency
CC(C)N(CCC(=O)c1ccc2ccccc2c1)Cc1ccccc1	41.7% (inactive)	–
COc1ccccc1N1CCN(CCN2C(=O)CC3(CCCC3)CC2=O)CC1	-17.9% (inactive)	–
CC1=NN(c2nc3ccccc3[nH]2)C(=O)C1Cc1ccccc1 (stereo not given)	-7.66% (inactive)	–
COCCNC(=S)N/N=C(\C)c1ccccc1O	-4.68% (inactive)	–
O=C1C=C(Nc2ccc(Cl)cc2)C(=O)N1c1ccc(Cl)cc1	5.11% (inactive)	–
CCN1CCc2nc(N)oc2CC1	-6.81% (inactive)	–
Oc1ccc(Br)cc1C=Nc1ccc2c3c(cccc13)CC2	-34% (inactive)	–
O=C(CSc1cccc2cccnc12)N1CCCC1	15.3% (inactive)	–
COc1cc2c(cc1C(F)(F)F)N(C(=O)Nc1cc(F)cc(-c3cccnc3)c1)CC2	24.3% (inactive)	–
C[n+]1cc2c3c(ccc2c2ccc4cc5c(cc4c21)OCO5)OCO3	0.425% [at 114 µM] (inactive)	–
O=C(CSc1cccc[n+]1[O-])c1ccccc1Br	-15.3% (inactive)	–
CCc1nnc(NC(=O)c2cccc(C(=O)Nc3nnc(CC)s3)n2)s1	31.5% (inactive)	–
O=C(N/N=C/c1ccccn1)c1cc(-c2ccc(Cl)cc2)nc2ccccc12	15.7% (inactive)	–
COc1ccc(C(=O)/C=C/Sc2nc3ccccc3o2)cc1	-5.53% (inactive)	–
CNC(=O)Oc1ccc2c(c1)[C@]1(C)CCN(C)[C@@H]1N2C	-4.26% (inactive)	–
CC(C)C(=O)NC(c1ccc(N(C)C)cc1)c1ccc2cccnc2c1O (stereo not given)	-3.4% (inactive)	–
COc1ccc2c(C)cc(SCC(=O)N(C)C3CCS(=O)(=O)C3)nc2c1 (stereo not given)	-7.23% (inactive)	–
Ic1ccc(N2CCN(Cc3c[nH]c4ncccc34)CC2)cc1	3.83% (inactive)	–
O=C(NN1C(=O)c2ccccc2NC1c1ccc([N+](=O)[O-])o1)c1ccc([N+](=O)[O-])cc1 (stereo not given)	3.4% (inactive)	–
CCC(=O)N1CCN(c2ccc(NC(=O)c3ccc([N+](=O)[O-])o3)cc2Cl)CC1	-16.6% (inactive)	–

SMILES	activity change, negative = inhibition	Potency
COc1ccc2c(C)nc(Nc3nc(-c4ccccc4)cc(=O)[nH]3)nc2c1	153% (inactive)	–
COc1ccc(NC(=O)CSc2nc3c(oc4ccccc43)c(=O)n2Cc2ccco2)cc1Cl	-5.96% (inactive)	–
Cc1ccc(C(C)C)c(OCc2ccc(C(=O)N/N=C/c3cccc(O)c3O)cc2)c1	-14% (inactive)	–
O=c1c2ccccc2nc(COc2ccccc2)n1/N=C/c1c[nH]c2ccccc12	1.28% (inactive)	–
COc1cccc(N2CCN(S(=O)(=O)c3ccc(-n4cnnn4)cc3)CC2)c1	-8.09% (inactive)	–
Cc1ccc(/C=[N+](\[O-])c2ccc(N(C)C)cc2)c2nsnc12	-70.6% (inactive)	–
Oc1c(N=Nc2ccccn2)ccc2ccccc12	–	11.2 µM (active)
COc1cc2nc(N3CCN(C(=O)C4COc5ccccc5O4)CC3)nc(N)c2cc1OC (stereo not given)	-37% (inactive)	–
NC(=S)N/N=C/c1ncc(C(F)(F)F)cc1Cl	24.7% (inactive)	–
CCOn1c(=O)c[n+]([O-])c2ccccc21	17% (inactive)	–
CSc1nsc(/C=C/Nc2cccc(Cl)c2)c1C#N	9.36% (inactive)	–
CN(c1ccccc1)S(=O)(=O)c1nnc(NC(=O)c2ccccc2)s1	-8.51% (inactive)	–
N=c1n(CC(=O)c2ccc([N+](=O)[O-])cc2)c2ccccc2n1Cc1ccccc1Cl	-10.2% (inactive)	–
NC(=O)c1cc[n+](CC2=C(C(=O)O)N3C(=O)[C@@H](NC(=O)[C@@H](c4ccccc4)S(=O)(=O)[O-])[C@H]3SC2)cc1	-11.5% [at 114 µM] (inactive)	–
CNc1nc(N2CCCN(C)CC2)nc2cc(OC)c(OC)cc12	-17.3% (inactive)	–
O=C1CN(c2nc(-c3ccccc3)c3cc(Cl)ccc3n2)c2ccccc2N1	11.1% (inactive)	–
C/C=C/c1ccc(OCC(=O)OCC(=O)NC2CC2)c(OC)c1	-10.2% (inactive)	–
COc1nc(Nc2nc3ccccc3c(=O)[nH]2)nc2ccc(C)cc12	34.5% (inactive)	–
CCCCOC(=O)Cn1c2ccc(OC)cc2c2nc3ccccc3nc21	16.2% (inactive)	–
CCCC(=O)N1CCN(c2ccc(NC(=O)c3ccc([N+](=O)[O-])o3)cc2Cl)CC1	-19.1% (inactive)	–
